Data: PubChem BioAssay AID1063 (University of Pittsburgh Molecular Library Screening Center, 2008)
Among all 200,000 compounds or so, about 18,000 (9%) were called active. Rule as the data show it: active = inhibition above about 50%; inactive = the rest. This excerpt belongs to a sample that is enriched for actives.

Experiment: antileishmanial activity against promastigotes – primary screen (AID 1063);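 also: promastigotes grown with compound for 44 hours at 28 °C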
Settings: Leishmania major promastigotes, resazurin fluorescence viability; at 10 µM; hits give high values

SMILES | inhibition
C=CCN(Cc1nc(-c2cc(OC)c3c(c2)OCO3)oc1C)C1CCS(=O)(=O)C1 (stereo not drawn) | 64.6% (active)
COc1ccc2ccccc2c1CNCc1ccccn1 | 52.1% (active)
COc1cc(NC(=S)N2CCCC(C)C2)cc(OC)c1OC (stereo not drawn) | 4.64% (inactive)
Cn1c(=O)n(C)c2cc(S(=O)(=O)N3CCCc4ccccc43)ccc21 | 47.6% (inactive)
COc1ccc(CCNC(=O)COC(=O)Cc2cc(OC)c(OC)c(OC)c2)cc1 | -3.11% (inactive)
Cc1cccc(CN2CCN(Cc3cnn(-c4ccccc4F)c3)CC2CCO)n1 (stereo not drawn) | 3.31% (inactive)
Cc1ccc(NN=C2C(=O)OC(C)(C)OC2=O)c(C)c1 | -4.89% (inactive)
CCS(=O)(=O)c1ccc(O)c(NC(=O)COc2ccc(Cl)cc2)c1 | -12.8% (inactive)
CCc1ccc(CNC(=O)C2CCCN(c3nc4ccccc4o3)C2)cc1 (stereo not drawn) | 0.6% (inactive)
COC(=O)C1=C(Nc2ccc(OC)cc2)C=C(C)C(C(=O)OC)C1c1ccc(C)cc1 (stereo not drawn) | 24.6% (inactive)
O=C(O)CC/C(=N\NC(=O)c1ccc(F)cc1)c1ccc(Br)cc1 | -8.88% (inactive)
O=C(NCc1cccnc1)c1cccc(-c2cc3ccccc3oc2=O)c1 | 3.42% (inactive)
O=C1N=C(N2CCOCC2)S/C1=C\C=C/c1ccccc1 | 7.77% (inactive)
O=C(CSCc1ccc([N+](=O)[O-])cc1)NCCSCc1ccccc1 | 12.9% (inactive)
Nn1cnnc1N/N=C/c1cc([N+](=O)[O-])c(Cl)cc1Cl | 64.3% (active)
O=C(c1ccccc1Cl)N(Cc1ccccc1F)N1C(=O)CCCC1=O | -3.99% (inactive)
COc1ccc(O)c(C(=O)c2cnc3c(c2)c(-c2ccc(F)cc2)c(C#N)c(=O)n3C)c1 | 52.4% (active)
Cn1c(=NC(=O)c2ccc3c(c2)OCCO3)sc2cc(S(C)(=O)=O)ccc21 | -9.12% (inactive)
Cc1ccc(SCCC(=O)OCC(=O)Nc2ncc(Cl)cc2Cl)cc1 | -4.94% (inactive)
CC(=O)Nc1ccccc1OC(C)C(=O)N1CCC(C)CC1 (stereo not drawn) | -5.19% (inactive)
O=C(N/N=C/c1sc(N2CCCCC2)nc1-c1cccs1)c1cccnc1 | 66.3% (active)
O=C(COC(=O)c1c2c(nc3ccccc13)/C(=C\c1cccs1)CCC2)Nc1ccccc1Cl | 27.8% (inactive)
CCC(=O)c1ccc(OCC(O)CN2CC(C)OC(C)C2)cc1 (stereo not drawn) | 87.5% (active)
CC(C)N1CCC(=NNc2ccc([N+](=O)[O-])cc2S(=O)(=O)N2CCOCC2)CC1 | 100% (active)
Cc1ccccc1OCC(O)CN1CCN(c2ccccn2)CC1 (stereo not drawn) | 3.89% (inactive)

SMILES | inhibition
CC(C)c1ccc(N2CCN(C(=O)c3ccccc3NC(=O)/C=C(\C(=O)O)c3ccccc3)CC2)cc1 | 100% (active)
Cc1cccc(C(=O)NC(=S)N2CCN(c3ccc([N+](=O)[O-])cc3)CC2)c1 | 36.9% (inactive)
CN(C)C(=O)CSc1n[nH]c(-c2ccco2)n1 | -3.34% (inactive)
CCOC(=O)C1=C(CN2CCc3ccccc32)NC(=O)NC1c1cccc([N+](=O)[O-])c1 (stereo not drawn) | 82.8% (active)
Cn1c(-c2sccc2OCc2cccc(C(F)(F)F)c2)n[nH]c1=S | 14.1% (inactive)
COc1ccc(/C=C/C2=CC(C)(C)NC(=S)N2)c(OC)c1 | 1.29% (inactive)
O=C(N/N=C/c1ccc(OCc2ccccc2)cc1)c1ccc(O)cc1 | 12.5% (inactive)
COc1ccccc1NC(=S)N1CCN(C(c2ccccc2)c2ccccc2)CC1 | 65.1% (active)
C=CCc1cccc2cc(C(=O)NC3CCCC3)c(=O)oc12 | 3.36% (inactive)
O=C(Cn1cc(/C=N/NC(=O)c2cccc(C(F)(F)F)c2)c2ccccc21)Nc1ccc(F)cc1 | 6.06% (inactive)
O=C(Cc1cccs1)Nc1nnc(C2CC2)s1 | -7.6% (inactive)
Cc1ccn2cc(C(=O)NC3CCN(Cc4ccccc4)CC3)nc2c1 | 4.6% (inactive)
NS(=O)(=O)c1cccc(NC(=O)CN2CCCc3ccccc32)c1 | -1.56% (inactive)
O=C(CN1CCSCC1)N/N=C/c1ccc(Cl)cc1 | 7.06% (inactive)
Cc1nc([N+](=O)[O-])cn1CC(=O)Nc1ccc2c(c1)OCO2 | -4.99% (inactive)
COc1ccc(-c2csc(NC(=O)c3ccc(N4C(=O)CCC4=O)cc3)n2)cc1OC | 6.8% (inactive)
CC1CCCN(Cc2nc3c(c(=O)n(C)c(=O)n3C)n2CC(=O)c2ccccc2)C1 (stereo not drawn) | 22.4% (inactive)
CC(NC(=O)COC(=O)c1ccc(Cl)cc1O)c1ccc(F)cc1 (stereo not drawn) | -6.63% (inactive)
CCCCN(CC)C(=S)Nc1ccc2nc3n(c(=O)c2c1)CCCCC3 | 55.5% (active)
CCOC(=O)c1ccc(NC(=S)Nc2cc(C)cc(C)n2)cc1 | 5.79% (inactive)
CN(C)CC(O)COc1ccc(C(C)(C)c2ccc(OCC(O)CN(C)C)cc2)cc1 (stereo not drawn) | 100% (active)
O=C(Cc1ccc([N+](=O)[O-])cc1)N/N=C/c1ccco1 | 2.95% (inactive)
O=[N+]([O-])/C(N=Nc1ccccc1)=N\Nc1ccccc1 | 0.84% (inactive)
Cc1ccc(C(=O)N/C(=C/c2cccs2)C(=O)NCC2CCCO2)cc1 (stereo not drawn) | -3.66% (inactive)
COc1ccc(CC2(CO)CCN(Cc3cnn(C)c3)CC2)cc1 | 91.4% (active)

SMILES | inhibition
CCOC(=O)N1CCN(Cc2nc3ccc([N+](=O)[O-])cc3c(=O)n2-c2cccc(OC)c2)CC1 | 8.07% (inactive)
Cn1c(-c2ccc(F)cc2)cnc1SCC(=O)NNC(=O)Cc1ccccc1 | 0.35% (inactive)
O=C(Cn1nnc(-c2ccccc2)n1)NCc1ccc2c(c1)OCO2 | -6.91% (inactive)
CN(C)S(=O)(=O)c1cccc(C(=O)Nc2cccnc2)c1 | -3.68% (inactive)
Cc1ccc(NC(=O)C(=O)NCC2CCN(C(=O)c3cccc([N+](=O)[O-])c3)CC2)cc1 | 23% (inactive)
Cc1ccnc2nc(C(=O)OCC(=O)N(CC(C)C)CC(C)C)nn12 | 4.48% (inactive)
O=C(CSc1ccc(-c2ccccc2)nn1)NCC1CCCO1 (stereo not drawn) | -4.19% (inactive)
CCOC(=O)Cc1csc(NC(=O)C(C)(C)C)n1 | -0.74% (inactive)
CC(C)NC(=S)NN=C1CCCCCCCCCCC1 | 18.9% (inactive)
CSCCC(=O)N1CCCC(CNC(=O)c2ccccc2Cl)C1 (stereo not drawn) | -3.88% (inactive)
C/C(=N\OCC(=O)Nc1ccc(Br)cc1)c1cccs1 | -1.5% (inactive)
Cc1ccnc(NC(=O)c2ccco2)n1 | -6.16% (inactive)
O=C(Nc1nnc(-c2ccco2)o1)c1ccc(S(=O)(=O)N2CCOCC2)cc1 | 3.15% (inactive)
CCNC(=O)COC(=O)CCNC(=O)c1cccc(C)c1 | -5.94% (inactive)
CN(C)c1ccc(CNC2C3CC4CC(C3)CC2C4)cc1 (stereo not drawn) | 75.6% (active)
CN1CCN(C(=O)C2=C[C@H](c3ccc4c(c3)OCO4)C[C@H](OCc3ccc(CO)cc3)O2)CC1 | 5.67% (inactive)
CCOC(=O)CNC(=O)/C(=C\c1ccc(F)cc1)NC(=O)c1ccccc1 | -2.16% (inactive)
Cc1ccc(CC(=O)Nc2ccc(OC(F)F)c(Cl)c2)cc1C | 91.2% (active)
COC(=O)C(C)NC(=O)COc1ccc2ccccc2c1 (stereo not drawn) | 9.52% (inactive)
Cc1ccc(-c2cn3cc([N+](=O)[O-])ccc3n2)cc1 | 6.77% (inactive)
Cc1ccc(-n2[nH]c(C)c(/C=N/N3C(=O)c4cccc5cccc(c45)C3=O)c2=O)cc1 | -6.15% (inactive)
CCOC(=O)C1=C(CN2CCc3ccccc32)NC(=O)NC1c1cc(C)ccc1C (stereo not drawn) | 11.4% (inactive)
Cc1ccc(C2CC(c3cccc(C)c3)n3nc(N)nc3N2)cc1 (stereo not drawn) | 67.6% (active)
O=C1N/C(=N\N=C\c2ccco2)SC1Cc1ccc(F)cc1 (stereo not drawn) | -16.9% (inactive)
COC(=O)c1ccc(NC(=O)c2ccco2)cc1 | -5.73% (inactive)

SMILES | inhibition
COc1ccccc1NC(=O)CCCc1c[nH]c2ccccc12 | -1.94% (inactive)
CCN1C(=O)/C(=C2\SC(N3CCCCC3)=NC2=O)c2ccccc21 | 74.1% (active)
CC(=O)Nc1ccc(-c2csc(NC(=O)Nc3ccccc3)n2)cc1 | 58.2% (active)
NC(N)=N/N=C/c1ccc(OCc2ccc(Cl)cc2Cl)cc1 | 101% (active)
Cc1cccc(C(=O)NCC(=O)OCC(=O)N2CC3(C)CC2CC(C)(C)C3)c1 (stereo not drawn) | 43.9% (inactive)
COc1cccc(/C=C2\SC(=N)N(c3ccc(F)cc3)C2=O)c1 | 5.76% (inactive)
O=C(NNC(=S)NC1CCCCC1)c1ccccc1Cl | 16.1% (inactive)
O=C(CSc1nnc(-c2cccs2)n1-c1ccccc1)NCc1ccco1 | 7.53% (inactive)
COc1ccc(Cc2n[nH]c(=S)n2NC(=O)Nc2ccc(C)cc2)cc1 | -2.58% (inactive)
CCC(c1nnnn1C1CCCC1)N1CCN(C(=O)c2ccco2)CC1 (stereo not drawn) | -6.05% (inactive)
COc1ccc(NC(=O)c2sc(N)nc2-c2ccccc2)cc1 | 2.6% (inactive)
CC(=O)N1CCc2cc(Br)cc(S(=O)(=O)CCC(=O)Nc3c(C)n(C)n(-c4ccccc4)c3=O)c21 | -1.11% (inactive)
CN(C(=O)CSc1nncc2ccccc12)C1CCCCC1 | 0.99% (inactive)
Cn1cc(CCC(=O)N2CCCC(C(=O)c3ccc(C(C)(C)C)cc3)C2)cn1 (stereo not drawn) | -0.59% (inactive)
NC1=NC2(CCCCC2)N(c2ccc(F)cc2F)C(N)=N1 | -5.15% (inactive)
COc1ccc(Cl)cc1NC(=O)C(C)N1CCc2ccccc21 (stereo not drawn) | 16.9% (inactive)
CCC(C)(C)NC(=O)C(c1cccc(OC)c1OC)N(CC(C)C)C(=O)CCC(=O)Nc1cc(C)on1 (stereo not drawn) | 9.34% (inactive)
Cc1nc(SCc2ccc(F)cc2)c([N+](=O)[O-])[nH]1 | -7.82% (inactive)
Cc1cccc2cc(CN(Cc3cccs3)C(=S)NCc3ccco3)c(=O)[nH]c12 | 46% (inactive)
CC12CCC(C(=O)N(c3cccc(Cl)c3)C1=O)C2(C)C (stereo not drawn) | -2.92% (inactive)
Cc1[nH]c2c(C(=O)N3CCCC(CCC(=O)NCc4ccccc4F)C3)cccc2c1C (stereo not drawn) | 3.43% (inactive)
COc1ccc(Cc2nnc(NC(=O)c3cc(OC)c(OC)c(OC)c3)s2)cc1OC | -2.97% (inactive)
CC(C)C(NC(=O)c1ccc(Cl)cc1)C(=O)O (stereo not drawn) | 27.4% (inactive)
